# Source: PubChem BioAssay
# Only a selection was taken, and hits are over-represented in it overall.
# TSHR agonist: qHTS Assay for Agonists of the Thyroid Stimulating Hormone Receptor. Thyrotropin receptor (Homo sapiens), P16473. HEK293-CNG-TSHR cells (CNG channel as cAMP sensor), membrane potential dye, cAMP. Potency, µM (series often up to 57.1 µM), for the others: top-dose activation, hits mostly activators. 73,000 tested, 0.48% active; active = well fitted activation curve with a large enough effect in the main read-out, with a control signal flat, not every such curve was filed as active; inconclusive = small, poorly fitted or top-dose-only effect, or a change in a side signal; inactive = no such curve, though single readings can be large or run the other way; % of control where 0% means no effect;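 also: the control signal comes from parental cells without the receptor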
# Target sequence (P16473 whole entry, looked up): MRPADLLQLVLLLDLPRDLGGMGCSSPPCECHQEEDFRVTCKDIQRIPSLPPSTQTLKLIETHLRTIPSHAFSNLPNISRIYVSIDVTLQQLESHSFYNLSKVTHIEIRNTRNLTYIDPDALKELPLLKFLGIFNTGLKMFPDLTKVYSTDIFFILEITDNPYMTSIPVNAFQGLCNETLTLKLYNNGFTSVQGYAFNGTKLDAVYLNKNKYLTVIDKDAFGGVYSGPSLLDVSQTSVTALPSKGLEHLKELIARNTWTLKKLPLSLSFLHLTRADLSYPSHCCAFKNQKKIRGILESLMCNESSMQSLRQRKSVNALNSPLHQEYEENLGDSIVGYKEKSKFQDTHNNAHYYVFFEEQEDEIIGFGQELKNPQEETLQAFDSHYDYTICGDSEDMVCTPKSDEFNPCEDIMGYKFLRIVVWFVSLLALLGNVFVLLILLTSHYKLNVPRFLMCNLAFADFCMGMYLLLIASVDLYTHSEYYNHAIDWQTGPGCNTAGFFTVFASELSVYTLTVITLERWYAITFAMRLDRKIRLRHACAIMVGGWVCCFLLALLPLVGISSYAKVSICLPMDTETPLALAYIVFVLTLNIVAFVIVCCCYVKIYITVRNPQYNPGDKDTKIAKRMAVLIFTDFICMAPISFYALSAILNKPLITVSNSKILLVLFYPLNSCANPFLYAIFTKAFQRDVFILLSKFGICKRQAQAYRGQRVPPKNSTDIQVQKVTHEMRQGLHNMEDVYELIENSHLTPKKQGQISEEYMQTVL
#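 cAMP rise detected as CNG-channel membrane depolarization by fluorescent dye (emission 590 nm), 30 min after compound, following 60 min dye loading containing 100 uM RO 20-1724 at room temperature. Cells: TSHR/CNG HEK 293, with parental CNG HEK 293 as control.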
# Imprint erasure: qHTS Assay for Compounds that Induce Erasure of Genomic Imprints. 110,000 tested, 0.02% active. mouse ES Peg3-LacZ reporter, beta-gal luminescence, 40 h. Potency, µM (titrated, usually from 60.7 µM), inactives show at the highest dose activity change, positive = activation, usual class: activators
#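 Gelatin-coated wells received 300 freshly trypsinized female ES cells with a Peg3LacZ-Neo reporter on the maternal allele, then incubated 40 hours at 37C. BetaGlo was added for 5 minutes at room temperature before a single luminescence read.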
# HEK293 cAMP cs: qHTS Assay for Agonists of the Thyroid Stimulating Hormone Receptor: Activators of Intracellular cAMP Concentrations in Parental HEK 293. parental HEK293 CNG cAMP sensor, membrane potential fluorescence. AID 938, 2007. 73,000 tested, 2.5% active. Potency, µM (doses to about 57.1 µM), inactives show top-dose activation, most hits filed as activators; also: % of control where 0% means no effect; nearly all actives have a fitted effect of over 55% in size
#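 Counterscreen for endogenous-receptor signalling: CNG-channel HEK 293 cells report cAMP rise by membrane depolarization. After 60 min dye equilibration with 100 uM RO 20-1724, compounds incubated 30 min before bottom-read fluorescence at 590 nm.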
# * hit, by the source's call; ? = inconclusive; . = no result shown; ! = a repeat was not active; [ ] = remark or other dose. Unless noted, calls follow the shape of the dose curve; as a rule, active = well fitted activation curve with a large enough effect; inconclusive = small, poorly fitted or top-dose-only effect; inactive = no such curve, though single readings can be large or run the other way. Potency is read from the fitted curve at half-maximal effect.
SMILES,TSHR agonist,Imprint erasure,HEK293 cAMP cs
O=C(NCCc1ccc2c(c1)OCO2)C1CCN(S(=O)(=O)c2ccc(Cl)cc2)CC1,?,-3%,13µM*
COc1ccc(C)cc1NC(=O)Cn1cc(S(=O)(=O)N2CCC(C)CC2)c2ccccc2c1=O,.,-7%[10.9 µM],.
Cc1noc(C)c1COC(=O)c1ccccc1NC(=O)Cc1ccccc1,?,-22%,?
CNS(=O)(=O)c1cn(CC(=O)N2CCN(c3ccccc3OC)CC2)cc1S(=O)(=O)NC,.,2%[10.9 µM],.
O=C(COC(=O)CCCc1c[nH]c2ccccc12)Nc1ccc2c(c1)OCO2,24%,-2%,29%
CCC(CC)C(=O)Nc1cccc(-c2nc3ccccc3o2)c1,6.3µM*,-4%,27%
O=C(O)COc1ccc(Br)cc1/C=N/O,?,4%,?
CCOc1ccc(-c2cc(C(=O)NC(C)c3ccccc3)c3ccccc3n2)cc1 (centres undefined),.,-17%[10.9 µM],.
Fc1ccc(-c2nnc3sc(C4COc5ccccc5O4)nn23)cc1 (centres undefined),?,-16%,25µM*
COCCNC(=O)[C@H](C)[C@@H]1C[C@@]1(C)[C@@H](NC(=O)OCc1ccccc1)c1ccccc1,3%,-13%,5%
CC1CCc2c(nc3ncnn3c2N2CCN(c3ccccc3F)CC2)C1 (centres undefined),?,-9%,?
CCCCN(CC)S(=O)(=O)c1cccc2cccnc12,?,-16%,20µM*
CCCn1c(-c2ccc(F)cc2)nc2c(NCCN(C(C)C)C(C)C)nc(C)nc21,?,-13%,13µM*
COC(=O)c1ccccc1NC(=O)CSc1nc2nc(C)cc(C)n2n1,.,-4%[10.9 µM],.
Cc1cccc(C)c1-n1nnnc1SCSc1nnnn1-c1c(C)cccc1C,?,-7%,16µM*
O=C(CSc1nnc(C2CCCCC2)n1Cc1ccccc1)NCc1ccco1,?,-13%,13µM*
COc1ccc(C(C(=O)NC2CCCC2)N(C(=O)c2ccco2)c2ccc3c(c2)OCO3)cc1OC (centres undefined),10µM*,-1%,17%
O=C(NCCN1CCOCC1)c1ccc(-n2c(=O)c(=O)[nH]c3ccccc32)cc1,-7%,.,-11%
CN1C(=O)C2(Nc3ccccc3-c3nc4ccccc4n32)c2ccccc21 (centres undefined),22%,-13%,10%
CN1CCN(c2ccccc2NC(=O)c2cc(Br)ccc2Cl)CC1,11%,-7%,-1%
COc1ccc(-c2noc(CN(C(=O)c3ccc(OC(C)=O)cc3)C(C)C)n2)cc1OC,25µM*,-14%,1%
O=C(Cn1cc(S(=O)(=O)N2CCCC2)c(S(=O)(=O)N2CCCC2)c1)Nc1cccc(F)c1,.,-8%[10.9 µM],.
CC1CCc2c(sc3nnn(Cc4ccc(F)cc4)c(=O)c23)C1 (centres undefined),.,-14%[10.9 µM],.
CCOC(=O)c1cnc(-n2nc(C)cc2C)nc1Nc1cccc(C(=O)O)c1,25µM*,-32%,13%
C[C@@H](Cc1ccccc1)Nc1ncnc2c1ncn2[C@@H]1O[C@@H](CO)[C@H](O)[C@@H]1O,?,.,25µM*
SMILES,TSHR agonist,Imprint erasure,HEK293 cAMP cs
c1ccc(COn2c(-c3ccccc3)nc3c2CCc2nonc2-3)cc1,?,0%,25µM*
COC(=O)[C@H](NC(=O)c1cc(-c2ccccc2)nc2ccccc12)c1ccccc1,?,-13%,13µM*
COCCn1c(=O)c(-c2ccc(F)cc2)nc2cnc(OC)nc21,0%,-1%,14%
CCNc1nc(NC(C)C)nc(N(C#N)CCOc2ccc(Cl)cc2Cl)n1,?,-23%,32µM*
CCOc1ccccc1NC(=O)Nc1nnc(N(C)Cc2ccccc2)s1,.,-4%[10.9 µM],.
CCN(c1ccccc1)S(=O)(=O)c1ccc2[nH]cc(C(=O)NCc3ccc(C)cc3)c(=O)c2c1,.,4%[10.9 µM],.
COCCCNC(=O)CC(c1cc(OC)c(OC)c(OC)c1)N1Cc2ccccc2C1=O (centres undefined),.,9%[10.9 µM],.
CCc1cc2cc(C(=O)N3CCN(Cc4ccccc4)CC3)sc2s1,?,-22%,32µM*
COc1ccc(-c2nc3ccccc3s2)cc1NC(=O)c1ccc(F)cc1,.,-4%[10.9 µM],.
Cc1ccc(C)c(Cn2c(-c3cccs3)nc3ccccc32)c1,.,-8%[10.9 µM],.
O=C(NCc1ccccc1)[C@@H]1C[C@H]1[C@@H](NP(=O)(c1ccccc1)c1ccccc1)c1ccccc1,?,-15%,?
CCOc1ccc(N(CC(=O)NCc2ccc(F)cc2)S(=O)(=O)c2c(C)noc2C)cc1,13%,-8%,8%
CCC(C)NC(=O)CSc1nc(-c2ccc(F)cc2)cc(C(F)(F)F)n1 (centres undefined),.,-4%[10.9 µM],.
c1ccc2nc3c(nc2c1)[nH]c1ccccc13,2%,-68%,6%
CCCCn1c(SCC(=O)Nc2nnc(C(C)C)s2)nc2c1c(=O)n(C)c(=O)n2C,?,0%,1.6µM*
CCCn1nnc(NC(=O)c2ccc(Cl)cc2Cl)n1,-2%,-31%,2%
Cc1ccc(-c2noc(CSc3nnnn3C3CCCCC3)n2)cc1,25µM*,-19%,47%
Cc1ccc(-c2nn(-c3ccccc3)cc2C2SCC(=O)N2Cc2ccccc2)o1 (centres undefined),25µM*,-30%,13%
CCOC(=O)c1noc2ncnc(N3CCN(c4cccc(Cl)c4)CC3)c12,.,-15%[10.9 µM],.
CCOC(=O)c1[nH]c(C)c(CN(CCc2ccc(OC)c(OC)c2)C(=O)CCCC(=O)O)c1C,5%[11.4 µM],-1%,-3%
CCCCCSc1nc2c(c(=O)[nH]c(=O)n2C)n1CC,3%,14%,4%
CCOC(=O)C1CCCN(C(=O)c2cnn3c(C(F)F)cc(-c4ccc(C)cc4)nc23)C1 (centres undefined),?,-9%,7.9µM*
Cc1ccc2c(c1)N(CC(=O)N(Cc1ccc3c(c1)OCO3)CC1CCCO1)C(=O)C(C)O2 (centres undefined),?,4%,20µM*
O=C(Nc1ccc(N2CCOCC2)cc1)NC1CCCCC1,17%,.,-11%
CCC(C(=O)N1CCN(c2cccc(Cl)c2)CC1)c1ccccc1 (centres undefined),?,-15%,25µM*
SMILES,TSHR agonist,Imprint erasure,HEK293 cAMP cs
COc1cccc(Cn2c(=O)c(-c3cc(F)cc(F)c3)nc3cnc(N(C)C)nc32)c1,?,1%,?
O=C(COc1ccccc1)Nc1ccccc1N1CCN(c2ccccc2)CC1,?,-13%,?
Cc1ccc(CSCCNC(=O)C2CCN(S(=O)(=O)Cc3ccccc3)CC2)cc1,.,-7%[10.9 µM],.
O=C(CN1C(=O)CSc2ccc(S(=O)(=O)N3CCCC3)cc21)Nc1cccc(Cl)c1,.,-8%[10.9 µM],.
COc1ccccc1NC(=O)CSc1nnnn1-c1ccc2c(c1)OCO2,18%,-19%,9%
Cc1cc(/C=N/n2cnnc2)c(C)n1-c1ccc(OCc2ccccc2F)cc1,?,-22%,?
Cc1ccccc1-c1nc(CS(=O)(=O)CC(=O)NCc2ccccc2)c(C)o1,16µM*,-14%,27%
COc1ccc(-c2noc(C3CCCN(C(=O)CCc4ccccc4)C3)n2)cc1 (centres undefined),?,-13%,25µM*
COc1cccc(CN2C(=O)c3ccccc3Sc3ccc(C(=O)NCCc4ccc(C)cc4)cc32)c1,.,-9%[10.9 µM],.
CO[C@@H]1COC(=O)[C@H](C)NC(=O)[C@@H](C)COC(=O)CCC[C@H]1C,-6%[11.4 µM],.,1%[11.4 µM]
Cn1c(=O)n(C)c2cc(N3CCOCC3)c(NS(=O)(=O)c3cccc(C#N)c3)cc21,.,-4%[10.9 µM],.
COc1ccc(C2=NN(CCC(=O)NCCc3ccccc3)C(=O)CC2)cc1,.,-11%[10.9 µM],.
CCCc1cc(C(=O)Cc2ccc(C(=O)OCC)o2)c(O)cc1O,?,-19%,20µM*
O=C(CSc1nc2ccsc2c(=O)n1Cc1ccccc1F)NCc1ccccc1Cl,.,-5%[10.9 µM],.
